Bioassay records: PubChem, National Center for Advancing Translational Sciences (NCATS)
Hits are enriched below; roughly 2.8% of the tested compounds scored in any of these assays.
HepG2 tox-1 = qHTS for Inhibitors of TGF-b: Cytotox Counterscreen; HepG2 CAGA-GFP viability, ATP luminescence, 18 h; Potency, µM (series often up to 46.1 µM), hits mostly cytotoxic; 0.76% of 410,000 active; AID 588856, 2011
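CellTiter-Glo luminescence gave cytotoxicity after 18 hours at 37 degrees C. The cells were HepG2 CAGA-GFP in 1% FBS DMEM, stimulated with 500 pg/mL TGF-beta after compound addition. %Activity was normalised to no-cell wells (complete cell-killing) and DMSO (no toxicity), and curves were fitted and classified.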
CtBP-E1A blk = qHTS Assay for Inhibitors of the CtBP/E1A Interaction. CtBP / adenovirus E1A interaction (AlphaScreen). AlphaScreen GST-E1A/His-CtBP binding, 1536-well; active compounds read low. activity change, % (test concentration not listed). 0.49% of 340,000 active. AID 651724, 2012; in the data active means activity change below about -65%; inconclusive means mostly about -30% to -63%
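Protein mix (5X: 125 nM each GST-E1A, His-CtBP) was incubated with pinned compound 2 h at 37 deg C in dark, in 50 mM Tris pH 8.0 buffer with 300 mM NaCl. Glutathione donor and nickel acceptor beads followed; AlphaScreen signal read after 1 h.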
ATXN viability = Viability Counterscreen for Primary qHTS for Inhibitors of ATXN expression; S2 cells (HEK-293 line with an ATXN2-luciferase reporter) viability, CellTiter-Fluor protease fluorescence, 24 h; Potency, µM (highest dose often 56.7 µM), hits mostly cytotoxic; 0.49% of 400,000 active; AID 651635, 2014; further: nearly all actives have a fitted effect of over 40% in size
TGFb SMAD3 inh = qHTS for Inhibitors of TGF-b. AID 588855, 2011. HepG2 CAGA-GFP TGF-b/SMAD3 reporter, GFP fluorescence, 18 h; TGF-beta stimulated, 500 pg/mL final. Potency, µM (top dose mostly 46.1 µM), actives largely listed as inhibitors. 1.2% of 410,000 active; further: nearly all actives have a fitted effect of over 65% in size
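Per well, imaged GFP fluorescence of HEPG2 CAGA-GFP cells gives the signal; cells get compound, then TGF-beta (500 pg/mL final), 18 h at 37 degrees C; %Activity versus -TGF-beta and +DMSO controls.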
ATXN2 expr inh = Primary qHTS for Inhibitors of ATXN expression. HEK-293 ATXN2-luciferase reporter, luminescence, 24 h. Potency, µM (highest dose often 57 µM), actives largely listed as inhibitors. 0.72% of 360,000 active. AID 1745845, 2022; further: nearly all actives have a fitted effect of over 55% in size
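qHTS (up to 57 uM final) was run with 24 h compound exposure of reporter cells at 37 °C. Each well was multiplexed: SteadyGlo luminescence measured ATXN2-luciferase expression after a fluorogenic Gly-Phe-AFC viability readout (25 uM final).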
Six1-Eya2 blk = qHTS Assay for Inhibitors of the Six1/Eya2 Interaction. Homeobox protein SIX1 (Homo sapiens) + Protein phosphatase EYA2 (Homo sapiens), …. AlphaScreen GST-Six1/His-Eya2 binding, biochemical; active compounds read low. activity change, % (no concentration beside the values). 0.56% of 360,000 active; in the data active means activity change below about -65%; inconclusive means mostly about -30% to -63%
Target sequence (O00167 whole entry, looked up): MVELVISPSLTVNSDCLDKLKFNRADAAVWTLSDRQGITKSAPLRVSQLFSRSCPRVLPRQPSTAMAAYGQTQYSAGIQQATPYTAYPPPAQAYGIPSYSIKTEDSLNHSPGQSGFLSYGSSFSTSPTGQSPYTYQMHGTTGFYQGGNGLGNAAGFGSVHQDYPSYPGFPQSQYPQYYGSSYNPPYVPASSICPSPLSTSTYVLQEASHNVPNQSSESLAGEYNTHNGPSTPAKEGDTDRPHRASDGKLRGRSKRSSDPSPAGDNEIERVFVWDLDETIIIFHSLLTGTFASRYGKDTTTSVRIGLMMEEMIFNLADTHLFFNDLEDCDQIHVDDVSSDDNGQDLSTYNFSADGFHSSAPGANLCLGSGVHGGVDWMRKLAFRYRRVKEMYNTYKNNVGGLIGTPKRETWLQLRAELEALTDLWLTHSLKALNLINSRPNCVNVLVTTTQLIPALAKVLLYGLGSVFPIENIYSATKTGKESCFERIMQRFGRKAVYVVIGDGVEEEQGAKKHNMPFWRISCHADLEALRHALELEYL
Target sequence (Q15475 whole entry, looked up): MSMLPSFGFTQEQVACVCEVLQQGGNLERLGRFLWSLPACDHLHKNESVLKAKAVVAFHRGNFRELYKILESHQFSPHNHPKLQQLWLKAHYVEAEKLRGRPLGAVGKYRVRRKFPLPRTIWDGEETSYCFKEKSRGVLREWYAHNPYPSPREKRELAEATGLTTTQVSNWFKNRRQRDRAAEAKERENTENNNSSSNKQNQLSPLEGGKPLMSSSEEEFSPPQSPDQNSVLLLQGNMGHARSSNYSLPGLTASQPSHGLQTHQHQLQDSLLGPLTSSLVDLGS
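GST-Six1 + His-Eya2 (5X stock: 250/500 nM); Tris pH 8.0, 300 mM NaCl, 0.05% BSA, 0.02% Tween 20; GSH donor/Ni acceptor beads; 1 h 37 °C dark; AlphaScreen readout.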
TGFb confirm = qHTS for Inhibitors of TGF-b: Confirmation of Cherry Picks | shares compounds with TGFb SMAD3 inh | HepG2 CAGA-GFP TGF-b reporter, GFP fluorescence, 18 h; cells stimulated with TGF-beta, 500 pg/mL | AID 720534, 2013 | Potency, µM (series often up to 46.1 µM), usual class: inhibitors | 63% of 1,600 active; further: nearly all actives have a fitted effect of over 65% in size
HepG2 tox-2 = qHTS for Inhibitors of TGF-b: Cytotox Counterscreen for Cherry Picks | shares compounds with TGFb SMAD3 inh | HepG2 CAGA-GFP viability, ATP luminescence, 18 h; cells stimulated with TGF-beta, 500 pg/mL | Potency, µM (doses to about 46.1 µM), hits mostly inhibitors | 27% of 1,600 active | AID 720535, 2013; further: nearly all actives have a fitted effect of over 70% in size
CCL64 TGFb inh = qHTS for Inhibitors of TGF-b: CCL64 Cells Orthogonal Assay for Cherry Picks. CCL64 CAGA-GFP reporter, TGF-b stimulated, GFP fluorescence, 18 h. shares compounds with TGFb SMAD3 inh. 41% of 1,600 active. Potency, µM (top dose mostly 46.1 µM), hits mostly inhibitors; further: nearly all actives have a fitted effect of over 65% in size
TGFb COP inh = qHTS for Inhibitors of TGF-b: Hit Validation in HepG2 Cells using COP promoter | 3% of 1,600 active | Potency, µM (series often up to 46.1 µM), usual class: inhibitors | AID 720537, 2013 | shares compounds with TGFb SMAD3 inh | HepG2 COP-GFP TGF-b reporter, GFP fluorescence, 18 h; cells stimulated by added recombinant TGF-beta; further: nearly all actives have a fitted effect of over 70% in size
Numbers stand for hits; n = inactive; u = inconclusive; x = not tested or not shown. Unless noted, the call rests on the fitted dose curve; in most records, active means well fitted curve in the direction sought with a large enough effect; inconclusive means small, poorly fitted or top-dose-only effect, or another doubt; inactive means no such curve, though single readings can be large; an effect the other way counts as inactive or inconclusive.

SMILES	HepG2 tox-1	CtBP-E1A blk	ATXN viability	TGFb SMAD3 inh	ATXN2 expr inh	Six1-Eya2 blk	TGFb confirm	HepG2 tox-2	CCL64 TGFb inh	TGFb COP inh
CN(CC(=O)NC1CCCC1)S(=O)(=O)c1cccc(Cl)c1	n	n	n	u	n	n	x	x	x	x
CN(C)[C@@H]1C(=O)C(C(N)=O)=C(O)[C@@]2(O)C(=O)C3=C(O)c4c(O)ccc(Cl)c4[C@@](C)(O)C3C[C@@H]12 (stereo partly specified)	n	n	n	n	u	n	x	x	x	x
O=C(NCCSc1c(-c2ccccc2)[nH]c2ccccc12)c1ccc(S(=O)(=O)N2CCOCC2)cc1	n	x	u	u	n	x	x	x	x	x
COC(=O)C1=C(c2ccc(F)cc2OCc2ccccc2)C[C@@H]2CC[C@H]1N2C(=O)NCc1ccccc1OC	n	n	u	u	n	n	u	n	u	n
C#CCN(C[C@@H]1[C@@H](OC(=O)Nc2c(C)noc2C)[C@@H](OC(=O)Nc2c(C)noc2C)Cn2c(=O)n(CCCCCC)c(=O)n21)S(=O)(=O)c1ccc(C)cc1	n	n	n	n	n	n	x	x	x	x
Cc1ccc(-c2cc(-c3ccc(C)cc3)[n+](-c3ccccc3)c(-c3ccc(C)cc3)c2)cc1	n	n	x	1.3µM	u	n	1.5µM	9.2µM	1.6µM	n
O=C(CCN1CC2CCC(CC2)C1)c1cccs1	n	n	u	13µM	n	n	2.6µM	21µM	2.9µM	u
O=C1NC2C(O)C(O)C(O)C(O)C2c2cc3c(c(O)c21)OCO3 (stereo unspecified)	n	n	u	0.13µM	n	n	0.065µM	u	0.18µM	n
O=C1NC2C(=CC(O)C(O)C2O)c2cc3c(c(O)c21)OCO3 (stereo unspecified)	n	n	u	n	u	n	0.018µM	0.46µM	0.073µM	n
CC12CCC3C(CCC4(O)CC(O)CCC34C=NO)C1(O)CCC2C1=COC(=O)C1 (stereo unspecified)	n	n	u	1µM	u	n	12µM	1µM	0.29µM	n
CCN[C@H](C)Cc1cccc(C(F)(F)F)c1	x	x	n	x	n	x	x	x	x	x
COC1CC(C)C(OC)c2cc(O)cc(c2O)NC(=O)C(C)=CC=CC(C)C(OC(N)=O)C(C)=CC(C)C1OC (stereo unspecified)	n	n	u	7.1µM	3.8µM	n	0.52µM	5.2µM	4.1µM	n
CCN1C[C@@]2(COC)CC[C@H](O)[C@@]34[C@@H]2C[C@@H]([C@@H]13)[C@]1(O)C[C@@H](OC)C2C[C@H]4[C@H]1[C@H]2OC(C)=O	x	x	n	x	x	x	x	x	x	x
COC(=O)C1=C(c2ccc(-c3ccccc3)c(F)c2)C[C@@H]2CC[C@H]1N2C(=O)NCc1cc(C)oc1C(F)(F)F	n	n	u	1.6µM	u	n	u	n	u	n
C=C1C=C(C(F)F)n2ncc(C(=O)NCc3ccccc3F)c2N1	n	x	x	n	x	x	x	x	x	x
COC(=O)C1=C(c2ccc(-c3ccccc3)c(F)c2)C[C@@H]2CC[C@H]1N2C(=O)NCc1ccco1	n	n	u	u	u	n	8.2µM	u	u	n
CCCCN=C[C@]12CCC(O)CC1(O)CCC1[C@@H]2CC[C@]2(C)[C@H](C3C=CC(=O)O3)CCC12O (stereo partly specified)	n	n	n	3.5µM	u	n	u	1.2µM	1.5µM	n
CC1(C)N([O])C(c2ccc(C(=O)O)cc2)=[N+]([O-])C1(C)C	n	x	x	n	x	x	x	x	x	x
C[C@H]1CCC/C=C/[C@@H]2C[C@H](O)C[C@H]2[C@@H](O)/C=C/C(=O)O1	n	n	u	n	u	n	0.058µM	0.13µM	u	n
Cc1ccc(-c2nn(Cc3ccccc3)cc2C=O)cc1	n	n	n	n	n	n	x	x	x	x
COC(=O)C1=C(c2ccc(OC(F)(F)F)cc2)C[C@@H]2CC[C@H]1N2C(=O)N1CCC(C)CC1	n	n	28µM	6.3µM	u	n	16µM	u	u	n
